# In PubChem BioAssay (NCI):
# This is part of a sample that, as a whole, favours compounds with a hit. Of some 83,000 tested, about 20% had one in any assay.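 Values shown are percent growth following 48 h exposure of cells in 96-well plates to a single concentration of compound; below 10 was considered active.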 A number with no mark means an inactive call. The source made the active and inactive calls.
# What was measured:
# Test in all cases: NCI-60 one-dose screen, 48 h (100 = growth as untreated, 0 = no growth, -100 = all killed)
# Details in all cases: 10 µM unless noted
# NCI-H23 lung = tested on: NCI-H23 lung
# NCI-H226 lung = tested on: NCI-H226 lung
# NCI-H322M lung = tested on: NCI-H322M lung
# HOP-62 NSCLC = tested on: HOP-62 NSCLC
# NCI-H460 lung = tested on: NCI-H460 lung
# HOP-92 NSCLC = tested on: HOP-92 NSCLC
# NCI-H522 lung = tested on: NCI-H522 lung
# A549/ATCC NSCLC = tested on: A549/ATCC NSCLC
# 786-0 renal = tested on: 786-0 renal
# COLO 205 colon = tested on: COLO 205 colon
SMILES,growth (NCI-H23 lung),growth (NCI-H226 lung),growth (NCI-H322M lung),growth (HOP-62 NSCLC),growth (NCI-H460 lung),growth (HOP-92 NSCLC),growth (NCI-H522 lung),growth (A549/ATCC NSCLC),growth (786-0 renal),growth (COLO 205 colon)
O=C(CCCCCCNC(=O)C(O)(O)C(F)(F)F)Nc1ccc(Cl)cc1,24.3%,66.6%,44%,4.42% (active),23.3%,6.13% (active),-22.3% (active),20.7%,35.7%,-57.4% (active)
CCCC[n+]1ccc(SCC(=O)n2ccc3ccccc32)c2ccccc21,74.5%,71.1%,96.4%,103%,97.8%,138%,83.2%,87.5%,106%,99.8%
CN1CCN(CCCCCC(=O)Nc2nc(-c3cccc(NS(=O)(=O)c4cccc5c(N(C)C)cccc45)c3)cs2)CC1,65.2%,85.9%,96%,90.3%,79.3%,32.4%,91.8%,70.9%,79%,82.4%
CC(=O)N(O)CCCCCNC(=O)CCC(=O)N(O)CCCCCNC(=O)CCC(=O)N(O)CCCCCN(CCCCCCCCCC[P+](c1ccccc1)(c1ccccc1)c1ccccc1)CCCCCCCCCC[P+](c1ccccc1)(c1ccccc1)c1ccccc1,-16.5% (active),-6.05% (active),-28.9% (active),7.35% (active),-12.4% (active),-18.4% (active),-18.8% (active),9% (active),21.5%,-43.4% (active)
COc1cccc(N2CCN(C3=C(Cl)C(=O)c4ncccc4C3=O)CC2)c1,60.3%,94.7%,95.4%,83.5%,63%,135%,42.6%,97.2%,114%,91.9%
C[C@H]1OCC2(CCN(c3cnc(C(=O)Nc4cc(F)cc5cccnc45)cn3)CC2)[C@H]1N,75.3%,80%,81.4%,84.1%,89.1%,34.7%,31.6%,77.3%,60.1%,13.3%
CS(=O)(=O)c1ccc(/C(=N/N=C(N)N)c2ccc(Cl)cc2)cc1,95.4%,95.5%,94.9%,85.1%,99.1%,57.2%,77.4%,99.2%,88.5%,91.5%
COc1cc(C(=O)c2cc(C(C)=O)c3ccc(C)cn23)cc(OC)c1OC,48.9%,66.3%,66%,52.4%,15.9%,97%,38.4%,46.7%,50.5%,39.8%
NC(=O)c1ncn2c(=O)n(CCF)nnc12,94.5%,68.5%,78%,53.5%,54.9%,99.3%,82.7%,99%,61.3%,57.4%
CC(=O)N1N=C(c2cc3ccccc3oc2=O)CC1c1cn(-c2ccccc2)nc1-c1ccc(C)cc1 (stereo not given),100%,94.8%,101%,93%,104%,105%,97.4%,97.3%,103%,103%
NC1CC2(CCN(c3cnc(C(=O)Nc4cc(F)cc5cccnc45)cn3)CC2)C1,88.6%,93.2%,87.4%,96%,83.8%,79.7%,93.3%,63.2%,71.8%,49.9%
CN1CCN(c2ccc(Nc3nc(NCCNS(=O)(=O)c4ccc(Cl)cc4)c4sccc4n3)cc2)CC1,96%,105%,99.4%,104%,98.8%,49.4%,106%,92.7%,75.8%,99.7%
O=C(/C=C/c1cccc(F)c1)c1cccc(OCCCCOc2cccc(C(=O)/C=C/c3cccc(F)c3)c2)c1,102%,103%,102%,114%,100%,139%,93.4%,104%,106%,117%
CC1(C)CC[C@]2(C(=O)O)CC[C@]3(C)C(=CC[C@@H]4[C@@]5(C)CC[C@H](NOCCCN)C(C)(C)[C@@H]5CC[C@]43C)[C@@H]2C1,91.1%,90.3%,94%,102%,73.3%,62.3%,97.2%,77.9%,98.6%,19.6%
N#C/C(=C\c1cccc2c1OCO2)C(=O)Nc1sc2c(c1C#N)CCCC2,102%,95.8%,89.1%,96.8%,110%,101%,94.2%,104%,99.6%,119%
C#C[C@]1(O)CC[C@H]2[C@@H]3CC=C4c5sc(Nc6ncccc6C)nc5CC[C@]4(C)[C@H]3CC[C@@]21C,9.38% (active),23.4%,32.8%,11.9%,0.476% (active),20.5%,25.9%,21.8%,-56.2% (active),34.8%
C#CCN(C)CCCOc1ccc(NCc2ccc(/C=C/C(=O)NO)cc2)cc1Cl,-24% (active),-11.7% (active),9.85% (active),3.99% (active),4.27% (active),-27.6% (active),2.32% (active),-3.43% (active),-2.14% (active),-24.4% (active)
